Sampled rows, rich in hits. Any-hit rate of the full collection: about 7.6%.
Cy5 interf NS3h: Cy5 fluorescence quenchers or enhancers, artefact control for HCV NS3 helicase inhibitor project, biochemical, ChemBridge library, Cy5 readout. Cy5-dT15 DNA with NS3h, fluorescence interference; actives lie on both sides; signal over control mean, under 1 quenches. fluorescence interference ratio at 100 µM. 16,000 tested, 6% active;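 active = compound fluorescence over control fluorescence at most 0.8, a quencher, or at least a set upper limit, an enhancer; inactive = ratio between 0.8 and the set upper limit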
NS3h inh CB: HCV NS3 helicase inhibitors, primary screen, biochemical, fluorescence polarization, ChemBridge library | Hepatitis C virus NS3 helicase | NS3h Cy5-dT15 DNA binding | inhibition, % at 100 µM | 16,000 tested, 1.6% active;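 active = inhibition above the average over every tested compound plus 3 SD, cut at about 40% in these data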
Active calls of the source: *.

SMILES | Cy5 interf NS3h | NS3h inh CB
Clc1ccc(-c2noc(-c3ccc(I)cc3)n2)cc1 | 1 | -1
CCOC(=O)c1c(-c2ccc(Cl)cc2)csc1NC(=O)COc1ccc(OC)cc1 | 0.97 | 10
CCOc1cc(OCC)cc(C(=O)Nc2ccc(Cl)cc2Cl)c1 | 1 | 8
Cc1c(N(C(=O)c2ccc(Cl)cc2)C(C)C)c(=O)n(-c2ccccc2)n1C | 1.1 | 4
Cc1cccc(Nc2cc(C)c(C#N)c3nc4ccccc4n23)c1 | 1.1 | 4
O=CN1CCN(c2nc(-c3ccccc3)c3cc(Br)ccc3n2)CC1 | 1 | -10
Cc1cccc(N2C(=O)NC(=O)/C(=C\c3ccc(OCc4cccc(C(=O)O)c4)cc3)C2=O)c1 | 1.3* | 16
Cc1ccc(N2C(=O)CC(NCc3cccc(C(F)(F)F)c3)C2=O)cc1 (stereo not drawn) | 1.2* | 18
COc1ccc(NC(=O)/C(C#N)=C/c2cn(Cc3ccc(F)cc3)c3ccccc23)cc1 | 1 | 7
N#C/C(=C\c1ccc(-c2ccccc2Cl)o1)C(=O)Nc1cccc2ncccc12 | 0.95 | 2
O=c1c2c(nc3cc(-c4cccc(F)c4)[nH]n13)CCCC2 | 1.1 | 10
CC(C)(C)C(=O)Nc1ccccc1C(=O)Nc1ccccc1 | 0.99 | 6
COc1ccc(/C(N)=N\OC(=O)c2ccccc2I)cc1OC | 1 | 8
CN(C)CCn1c2ccccc2c2nc3ccc([N+](=O)[O-])cc3cc21 | 0.74* | -13
O=C(Nc1nccs1)c1ccc(N2C(=O)CCC2=O)cc1 | 1 | 3
O=C(O/N=C(\c1ccccc1)c1ccncc1)c1ccc(Br)cc1 | 0.66* | 25
Cc1c(Cl)c(C(F)(F)F)nn1CC(=O)Nc1ccccc1C(F)(F)F | 1 | 2
CC(=O)Nc1ccc(NC(=O)c2cc3cc([N+](=O)[O-])ccc3oc2=O)cc1 | 0.95 | 0
O=C(NCCCN1CCOCC1)/C(=C/c1ccc(-c2ccc(Br)cc2)o1)NC(=O)c1ccccc1 | 0.91 | 12
Cc1ccc(S(=O)(=O)N2CCN(CCNC(=O)C(=O)Nc3ccc(Br)cc3)CC2)cc1 | 1.1 | -5
O=c1oc(-c2cccnc2)nc2ccccc12 | 1 | 3
C=CCn1c(-c2cccc(Br)c2)n[nH]c1=S | 1 | 3
CCN(CC)c1ccc(C=Nc2ccc(S(N)(=O)=O)cc2)c(O)c1 | 1 | 9
Cc1cccc(Cn2cc(/C=C(\C#N)C(=O)Nc3ccccc3)c3ccccc32)c1 | 1 | 18
O=C(NCc1ccc2c(c1)OCO2)c1ccco1 | 0.74* | 15
SMILES | Cy5 interf NS3h | NS3h inh CB
CN(c1ccccc1)c1ccc(C=C2C(=O)NC(=O)NC2=O)cc1 | 1.1 | 46*
O=[N+]([O-])c1ccc(N2CCN(S(=O)(=O)c3ccccc3)CC2)cc1Sc1cccc2cccnc12 | 0.97 | 14
O=C(CN1C(=O)/C(=C/c2cccc(Br)c2)SC1=S)Nc1ccccn1 | 0.97 | 10
CCc1cc(=O)oc2cc(C)cc(OC(C)=O)c12 | 1.1 | 1
COc1ccc(/C=C/C(=O)c2ccc(Cl)cc2)c(OC)c1 | 0.97 | 4
COc1ccc(C2C(=C(O)c3ccc(Cl)cc3)C(=O)C(=O)N2CCCC(=O)O)cc1 (stereo not drawn) | 0.15* | -44
COc1ccc(NC(=O)c2cnn3c2NC(c2ccccc2)CC3C(F)(F)F)cc1OC (stereo not drawn) | 0.73* | 9
Cc1ccc(SCC(=O)Nc2cccc([N+](=O)[O-])c2)cc1 | 0.95 | 13
O=C(CSc1nnc(-c2ccco2)n1-c1ccccc1)Nc1ccccc1[N+](=O)[O-] | 0.98 | 4
CC(C)(C)c1ccc(OCC(=O)Nc2cccc(C(=O)Nc3nccs3)c2)cc1 | 0.8* | -6
COc1ccc(N(CC(=O)Nc2cc(OC)ccc2OC)S(=O)(=O)c2ccc(OC)c(OC)c2)cc1 | 1.1 | 11
Cc1cc(C)c(C(=O)/C=C2\NCCNC2=O)c(C)c1 | 1.1 | 5
O=C1NC(=S)S/C1=C\c1ccc(C(=O)O)cc1 | 0.97 | 14
COc1ccc(NC(=O)/C(C#N)=C\c2ccc(-c3ccccc3[N+](=O)[O-])o2)cc1 | 1.1 | 14
O=C(CSc1nc2ccccc2o1)c1ccc2c(c1)Cc1ccccc1-2 | 0.64* | 1
O=C(c1ccc([N+](=O)[O-])cc1Cl)N(Cc1ccccc1)c1ccccn1 | 1 | 11
COc1ccc(-c2cc(C(F)(F)F)n3nc(C(=O)N4CCc5ccccc5C4)cc3n2)cc1 | 0.97 | 9
Cc1nc(-c2ccccc2)c2c(=O)cc[nH]c2n1 | 1 | -1
CC(=O)Nc1ccccc1NC(=O)c1ccc(Br)cc1 | 1.2* | 9
Cc1ccc(-n2nc(C)c(-c3cccc([N+](=O)[O-])c3)c2C)cc1Cl | 0.65* | 7
O=C(Nc1ccccc1C(F)(F)F)c1cncc(Br)c1 | 0.99 | 3
COc1cc(/C=C2/C(=O)NN(c3ccc(C)c(C)c3)C2=O)cc([N+](=O)[O-])c1O | 0.72* | 10
CCOc1ccc(CN2CCN(S(C)(=O)=O)CC2)cc1 | 0.71* | -1
CN1C(=O)/C(=C\c2ccccc2OCCOc2ccc(C(C)(C)C)cc2)SC1=S | 1 | 2
O=[N+]([O-])c1cccc2c1=C1C(Cl)=CC=C1C=2 | 0.54* | 1
SMILES | Cy5 interf NS3h | NS3h inh CB
O=C(c1cccc(N2C(=O)C3C4C=CC(C4)C3C2=O)c1)c1cccc(N2C(=O)C3C4C=CC(C4)C3C2=O)c1 (stereo not drawn) | 1.1 | 43*
O=C1/C(=C/c2ccc(I)o2)SC(=S)N1c1ccccc1 | 0.69* | 13
CCN(CC)c1ccc(NC(=O)c2cc(Br)ccc2Cl)cc1 | 0.99 | 8
Cc1cc2c(cc1Br)NC(=O)C2=O | 0.76* | 15
COc1ccccc1NC(=O)CSc1nsc(SCC(=O)Nc2ccccc2OC)n1 | 0.9 | 1
Cc1ccc(/C=C/C(=O)NC(=S)Nc2ccc(S(N)(=O)=O)cc2)cc1 | 1.1 | -1
COc1cc(/C=c2\sc3nc4ccccc4n3c2=O)ccc1OS(=O)(=O)c1ccccc1[N+](=O)[O-] | 1.2* | 18
O=C1NC(=Nc2cccnc2)S/C1=C\c1ccc(F)cc1 | 1 | -3
COc1ccc(N(CC(=O)Nc2ccc(Br)cc2)S(=O)(=O)c2ccc(OC)c(OC)c2)cc1 | 0.7* | 10
COc1ccc(C(=O)/C=C/Nc2ccccc2F)cc1 | 1 | 35
Cc1cccc(NC(=O)C(=O)NCc2ccco2)c1C | 1.1 | 19
O=C1/C(=C/c2ccccc2OCc2ccc([N+](=O)[O-])cc2)SC(=S)N1c1ccccc1 | 0.75* | 12
Cc1ccc(C(=O)NCCC(C)C)cc1[N+](=O)[O-] | 0.95 | 1
O=C1/C(=C/c2ccc(I)o2)SC(=S)N1Cc1ccccc1 | 0.66* | 7
COc1cccc(NC(=O)CN(c2ccc(OC)cc2OC)S(=O)(=O)c2ccc(C)cc2)c1 | 0.9 | 26
C=CCN1C(=O)/C(=C\c2ccc(OC(=O)c3cccc(Br)c3)cc2)SC1=S | 0.75* | 7
Cc1cccn2c(=O)c(/C=C3\SC(=S)N(Cc4ccco4)C3=O)c(NCCCn3ccnc3)nc12 | 0.82 | 11
O=C(NCCOc1ccc(F)cc1)c1cccc2ccccc12 | 0.88 | 2
COc1cc(CC(=O)O)c([N+](=O)[O-])cc1OC | 0.65* | -3
Cc1cc([N+](=O)[O-])ccc1NC(=O)c1ccccc1 | 1 | -19
O=C(c1ccccc1)N1CCN(C(=O)c2cnn3c2NC(c2ccc(Br)cc2)CC3C(F)(F)F)CC1 (stereo not drawn) | 1.1 | 17
